Assay outcomes: PubChem, National Center for Advancing Translational Sciences (NCATS)
BCR signal inh: qHTS Assay to Find Inhibitors of Chronic Active B-Cell Receptor Signaling; ABC-DLBCL IkBa-CBG/CBR reporter, luminescence ratio, 4 h; Potency, µM (top dose mostly 46.1 µM), for the others: at the highest dose activity change, negative = inhibition, usual class: inhibitors; 0.05% of 340,000 active; active means well fitted inhibition curve with a large enough effect in the signal ratio, with a control signal flat, not every such curve was filed as active; inconclusive means small, poorly fitted or top-dose-only effect, or effect the other way, or a change in a side signal; the % refers to the signal ratio;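 further: plate controls were basal doxycycline-induced cells for no effect and cells given 10 µM MG132 for full effect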
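TMD8 ABC-DLBCL cells carrying doxycycline-inducible green luciferase fused to IkappaBalpha plus unfused red luciferase were exposed to compounds (up to 46 uM) for 4 hrs at 37C. Activity came from the overlap-corrected green/red luminescence ratio.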
B2AR arrestin: qHTS assay of beta-arrestin-biased ligands of beta2-adrenergic receptor; Beta-2 adrenergic receptor (Homo sapiens), P07550; AID 492947, 2010; 0.02% of 330,000 active; beta-arrestin recruitment to beta2AR, cell-based reporter; Potency, µM (series often up to 46.1 µM), for inactives: top-dose activation, hits mostly activators;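 further: 0% = DMSO controls and full agonism = EC100 isoproterenol or metaproterenol; nearly all actives have a fitted effect of over 65% in size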
Target sequence (P07550 whole entry, looked up): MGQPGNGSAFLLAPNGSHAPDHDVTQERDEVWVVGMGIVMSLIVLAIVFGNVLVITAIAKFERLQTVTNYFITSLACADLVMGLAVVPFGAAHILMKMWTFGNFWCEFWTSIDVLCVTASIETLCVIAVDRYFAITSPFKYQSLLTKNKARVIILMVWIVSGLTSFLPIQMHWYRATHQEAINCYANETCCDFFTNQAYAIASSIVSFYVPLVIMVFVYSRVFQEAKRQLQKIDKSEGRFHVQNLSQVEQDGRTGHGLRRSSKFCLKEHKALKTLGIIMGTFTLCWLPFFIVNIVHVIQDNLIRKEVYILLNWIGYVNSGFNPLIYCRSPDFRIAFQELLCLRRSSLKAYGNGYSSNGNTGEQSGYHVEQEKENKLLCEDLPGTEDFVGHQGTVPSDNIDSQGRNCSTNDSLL
PGK inhibitor: qHTS Assay to Find Inhibitors of Phosphoglycerate Kinase. Phosphoglycerate kinase, glycosomal (Trypanosoma brucei brucei), P07378. PGK/GAPDH coupled, Kinase-Glo luminescence, 60 min. Potency, µM (doses to about 57.5 µM), inactives show top-dose activity change, negative = inhibition, actives largely listed as inhibitors. 0.043% of 380,000 active; further: on the % scale 0 is the no-effect control and ±100 the full control effect; nearly all actives have a fitted effect of over 60% in size
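Recombinant glycosomal PGK reaction used 1,3-bisphosphoglycerate generated in-well by GAPDH (100nM final) in 100mM TEA pH 7.6, 5mM MgCl2, 0.01% Tween-20. After 60 minutes at room temperature, ATP was read by Kinase-Glo Plus luminescence end-point.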
GLS inh: qHTS for Inhibitors of Glutaminase (GLS). GLS enzymatic activity, qHTS titration. Potency, µM (titrated, usually from 45.5 µM), inactives show at the top dose activity change, negative = inhibition, most hits filed as inhibitors. 0.21% of 410,000 active. AID 624170, 2012; further: on the % scale 0 is the no-effect control and ±100 the full control effect
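Enzyme dispensed in phosphate buffer (45 mM, pH 8.2, 0.02% Tween-20), compounds pinned in, then 1 mM L-glutamine solution and the glutamate oxidase–HRP–Amplex Red mix added; fluorescence read immediately and again after 30 min at room temperature.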
Pin1 inh: qHTS Assay to Find Inhibitors of Pin1; 0.009% of 390,000 active; Peptidyl-prolyl cis-trans isomerase NIMA-interacting 1 (Homo sapiens), Q13526; AID 504891, 2011; Pin1 FP peptide displacement, HiFluor488, 10 min; Potency, µM (top dose mostly 115 µM), for the others: at the top dose activity, negative = inhibition, actives largely listed as inhibitors; active means well fitted inhibition curve with a large enough effect in the polarisation, with a control signal flat, not every such curve was filed as active; inconclusive means small, poorly fitted or top-dose-only effect, or effect the other way, or a change in a side signal; inactive means no such curve, though single readings can be large or run the other way; the % refers to the polarisation; further: on the % scale 0 is the no-effect control and ±100 the full control effect
Tb PFK inh-1: qHTS Assay to Find Inhibitors of T. brucei phosphofructokinase; T. brucei PFK, ADP-Glo luminescence; ATP-dependent 6-phosphofructokinase (Trypanosoma brucei brucei), O15648; 0.17% of 330,000 active; Potency, µM (series often up to 57.5 µM), for the others: top-dose activity, negative = inhibition, usual class: inhibitors;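 further: 0% = uninhibited 1x PFK enzyme wells and -100% = no-enzyme wells; nearly all actives have a fitted effect of over 60% in size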
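Compounds were pin-transferred as a titration series up to 57 uM into substrate buffer (0.5 mM F6P, 0.1 mM ATP, pH 8.0), then 1.25 nM PFK was added and reactions ran 45 min before ADP-Glo detection.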
Tb PFK KinaseGlo: Tb PFK orthogonal confirmatory assay using ATP depletion (Kinase-Glo Plus) as an alternative measure of Tb PFK activity: Hit Validation | shares compounds with Tb PFK inh-1 | Tb PFK enzyme, ATP depletion, Kinase-Glo Plus luminescence | Potency, µM (highest dose often 57.5 µM), for the others: top-dose inhibition | 47% of 1,100 active | AID 504636, 2011; calls by dose curve; further: nearly all actives have a fitted effect of over 60% in size
Tb PFK inh-2: Inhibitors of T. brucei phosphofructokinase: Hit Validation. Potency, µM (highest dose often 57.5 µM), without a hit: top-dose activity change, negative = inhibition, actives largely listed as inhibitors. purified T. brucei PFK, ADP-Glo luminescence, 45 min. shares compounds with Tb PFK inh-1. 41% of 1,100 active;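 further: plate controls were full PFK enzyme control for no effect and no enzyme control for full effect; nearly all actives have a fitted effect of over 60% in size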
The depositor's hits bear a star. A selection: hits, their analogues and other compounds. The true share with any hit is near 0.42%. Unless noted, the call rests on the fitted dose curve; in most records, active means well fitted curve in the direction sought with a large enough effect; inconclusive means small, poorly fitted or top-dose-only effect, or another doubt; inactive means no such curve, though single readings can be large; an effect the other way counts as inactive or inconclusive. Potency means the concentration at half of the fitted maximal effect.

`COCCN(C(=O)COC(=O)c1cc2c(s1)CCC2)c1c(N)n(Cc2ccccc2)c(=O)[nH]c1=O` gave BCR signal inh 11%, B2AR arrestin -1%, PGK inhibitor inconclusive, GLS inh 10µM*, Tb PFK inh-1 3.8µM*, Tb PFK KinaseGlo 1.1µM* and Tb PFK inh-2 1.7µM*.
COc1cc2cc3c(N)c(C(=O)Nc4sc(C)c(C)c4C#N)sc3nc2cc1OC was read as BCR signal inh 20%, B2AR arrestin -1%, GLS inh -1%, Pin1 inh inconclusive, Tb PFK inh-1 inconclusive, Tb PFK KinaseGlo 0% and Tb PFK inh-2 16%.
Screening Cc1cc(Br)ccc1N=C1NC(=O)CS1 returned BCR signal inh -8%, B2AR arrestin 0%, PGK inhibitor inactive, GLS inh -8%, Pin1 inh 0%, Tb PFK inh-1 inconclusive, Tb PFK KinaseGlo inconclusive and Tb PFK inh-2 -23%.
`CC(C)(O)C(=O)Nc1ccc([N+](=O)[O-])c(C(F)(F)F)c1` gave BCR signal inh 0%, B2AR arrestin 0%, PGK inhibitor 5%, GLS inh 0%, Pin1 inh -3% and Tb PFK inh-1 -5%.
COc1cc2c(cc1OC)CN(c1ccc([N+](=O)[O-])c(C(F)(F)F)c1)CC2 was read as BCR signal inh inconclusive, B2AR arrestin 0%, PGK inhibitor inactive, GLS inh -1%, Pin1 inh 12%, Tb PFK inh-1 inconclusive, Tb PFK KinaseGlo inconclusive and Tb PFK inh-2 inconclusive.
Screening CCN(C(=O)COC(=O)Cc1ccccc1)c1c(N)n(Cc2ccccc2)c(=O)[nH]c1=O returned BCR signal inh 1%, B2AR arrestin 0%, PGK inhibitor -1%, GLS inh -8%, Pin1 inh 0% and Tb PFK inh-1 6%.
Screening Clc1ccc(CNCCCSc2ncccn2)cc1Cl returned BCR signal inh 0%, B2AR arrestin 0%, PGK inhibitor 8%, GLS inh -1%, Pin1 inh 4%, Tb PFK inh-1 15µM*, Tb PFK KinaseGlo 19µM* and Tb PFK inh-2 19µM*.
For Cc1ccc(C2=NCC(=O)Nc3ccc(Br)cc32)cc1 the results were BCR signal inh inconclusive, B2AR arrestin 0%, PGK inhibitor -2%, GLS inh -18%, Pin1 inh -6% and Tb PFK inh-1 0%.
Screening CCOC(=O)/C=C(C)/C=C/CC(C)CCCC(C)C (configuration not stated) returned GLS inh 1%.
`COc1ccc(Cn2c(=O)oc3ccccc32)cc1F` gave BCR signal inh 0%, B2AR arrestin 0%, PGK inhibitor -11%, GLS inh -2%, Pin1 inh 2% and Tb PFK inh-1 1%.
